Source: PubChem BioAssay AID504847 (National Center for Advancing Translational Sciences (NCATS), 2011)
Out of some 400,000 compounds screened, about 3,700 (0.93%) were called active. Another 3% or so got no clear call; they are omitted. The call rests on the fitted dose curve; in most records, active means well fitted inhibition curve with a large enough effect; inconclusive means small, poorly fitted or top-dose-only effect, or another doubt; inactive means no such curve, though single readings can be large or run the other way. The sample as a whole holds a higher share of actives than the screen did.

Target: Vitamin D3 receptor (Homo sapiens) (UniProt P11473)
Sequence (P11473 whole entry, looked up): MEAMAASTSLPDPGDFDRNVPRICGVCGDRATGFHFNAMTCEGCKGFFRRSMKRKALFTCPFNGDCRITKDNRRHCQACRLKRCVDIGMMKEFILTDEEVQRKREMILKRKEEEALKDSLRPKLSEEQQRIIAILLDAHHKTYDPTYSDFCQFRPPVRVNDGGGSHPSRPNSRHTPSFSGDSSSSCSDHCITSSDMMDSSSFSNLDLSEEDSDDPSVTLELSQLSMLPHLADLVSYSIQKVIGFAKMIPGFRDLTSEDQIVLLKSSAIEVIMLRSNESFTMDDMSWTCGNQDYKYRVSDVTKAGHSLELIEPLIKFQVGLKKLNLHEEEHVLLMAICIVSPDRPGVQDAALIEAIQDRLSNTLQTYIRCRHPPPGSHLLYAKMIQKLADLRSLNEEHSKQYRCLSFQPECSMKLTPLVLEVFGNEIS
Experiment: Inhibitors of the vitamin D receptor (VDR): qHTS
Settings: VDR-SRC2-3 peptide fluorescence polarization, 2 h; max response, negative = inhibition: active compounds read low
Procedure, shortened: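 VDR–SRC2-3 interaction, FP format. Cmpds 23 nl via pintool, brief spin, 2 h ambient incubation.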
On the % scale 0 is the no-effect control and ±100 the full control effect; potency means the concentration at half of the fitted maximal effect.

Potency, active:
CC1CCN(C(=S)c2ccc(-c3ccc(Cl)cc3Cl)o2)CC1 79.4 µM
CCc1nnc(NC(=O)C2CC(=O)N(c3ccc4c(c3)OCCO4)C2)s1 (centres undefined) 56.2 µM
C=CC(C1=CC(=O)C=CC1=O)c1ccc(O)cc1 (centres undefined) 39.8 µM
CN(C)c1ccc(N/C=C/C(=O)C(F)(F)F)cc1 25.1 µM
O=[N+]([O-])c1cccc2ncccc12 12.6 µM
O=C(c1ccco1)N1CCC[C@@]2(CCN(c3ccccc3)C2)C1 44.7 µM
CCOC(=O)C1(CCOC)CCN(Cc2cc3ccccc3s2)CC1 44.7 µM
Cc1nc(-c2ccccc2)sc1C(=O)/C=C/c1ccccc1 79.4 µM
O=[N+]([O-])/C=C/c1ccc2c(ccn2Cc2ccccc2)c1 6.31 µM
O=C(O)CCn1cc(/C=C/C(=O)c2ccc(Cl)cc2)c(-c2cccc(Br)c2)n1 15.8 µM
CCOc1ccc(NC(=O)c2c(NC(=O)Cc3ccccc3)sc3c2CCCCC3)cc1 17.8 µM
CCN1CCC(O)(/C=C/c2ccc(C)cc2)C(C(=O)/C=C/c2ccc(C)cc2)C1 (centres undefined) 25.1 µM

Max response, negative = inhibition, inactive:
Cc1ccc(-n2c(SCC(=O)c3ccccc3)nc3c([nH]c4ccccc43)c2=O)cc1 23.5%
Cc1ccc(-c2nc3ccccn3c2Nc2ccc(F)cc2)o1 -13.1%
CCOCCCNC(=O)c1c(NC(=O)Cc2coc3ccc(C)cc23)sc2c1CCC2 8.22%
NCCCNC(=S)NCCCN(Cc1ccc(Cl)cc1)c1ccc(Br)cn1 -24.7%
C#CCOc1ccccc1/C=C1/C(=O)ON=C1C -13.5%
COC(=O)c1c(C)oc2ccc(N(C(=O)Oc3ccccc3)S(=O)(=O)c3ccccc3)cc12 2.55%
COc1ccc(NS(=O)(=O)c2ccc(N3CCOCC3)c(NC(=O)/C=C/C(=O)O)c2)cc1 1.49%
COc1ccc(CCNC(=O)c2cc3cccc4c3n2CC(C)S4)c(OC)c1OC (centres undefined) 4.11%
COc1ccc(OC)c(-c2noc(N3CCN(c4cc(Cl)ccc4C)CC3)n2)c1 13.2%
COc1ccc(N(C(=O)c2cccnc2)S(=O)(=O)c2ccc(OC)c(OC)c2)cc1 2.95%
Cc1c(Cl)cccc1-c1ccc(CNCCCSc2nnnn2C)o1 17.5%
CCC(C(=O)Nc1ccc(C(C)C)cc1)c1ccccc1 (centres undefined) -16.3%
CCCCOc1ccc(Cn2c(=O)oc3ccc(C)cc32)cc1OC -6.99%
CC1CCc2noc(NC(=O)c3ccc([N+](=O)[O-])cc3)c2C1 (centres undefined) 20%
O=C1NC(c2ccc(-c3ccccc3[N+](=O)[O-])o2)C(C(=O)c2ccc(Cl)cc2)C(O)(C(F)(F)F)N1 (centres undefined) -20.1%
Cc1cccc(C(=O)Nc2ccc(C(=O)/C=C/c3cccs3)cc2)c1 5.44%
CCC(CO)Oc1cc(NC(=O)c2ccc(Cl)cc2)c2ncn(C(C)C)c2c1 (centres undefined) -27.1%
COc1ccc(N=Nc2c(-c3ccc(OC)cc3)[nH]oc2=O)cc1 -12%
Cn1c(=O)c2c(ncn2CC(=O)Nc2cccc(C(F)(F)F)c2)n(C)c1=O 2.35%
Cc1cc(NC(=O)c2ccc(-c3ccc(Cl)cc3)o2)cc(-c2nc3ncccc3o2)c1O -16%
COc1ccccc1CNC(=O)c1ccc(NC(=O)N2CC(C)Sc3ccccc32)cc1 (centres undefined) -3.93%
CCOc1ccc2nc(N3CCC(C(=O)Nc4cc(C)ccc4C)CC3)sc2c1 -0.819%
O=C(Nc1c(C(=O)N2CCN(c3ccc(F)cc3)CC2)oc2ccccc12)c1ccco1 -2.38%
CCN(CC)c1nc(C#N)nc(OC)n1 -23.3%
COc1ccc(CCNC(=O)c2ccc3c(c2)nc(C)n3-c2ccc(Br)cc2)cc1OC 12.9%
CCOc1ccc(NC(=O)CSc2c3c(nc4ccccc24)CCCC3)cc1 0.351%
O=C(/C=C/c1cccc(F)c1)NC1CC1 0.0804%
COCCn1c(=O)c(-c2cc(F)cc(F)c2)nc2cnc(N3CCNCC3)nc21 -11.9%
Cc1cccc(OP(=O)(Nc2c(C)n(C)n(-c3ccccc3)c2=O)Oc2cccc(C)c2)c1 10.3%
O=C(Nc1ccc2nc(SCC(=O)N3CCc4ccccc43)sc2c1)c1ccccc1F 0.401%
O=[N+]([O-])c1ccc(S(=O)(=O)N2CCN(c3nc(-c4ccccc4)nc4ccccc34)CC2)cc1 -8.98%
O=C(CSc1nnc(-c2ccccc2F)o1)Nc1cccc(C(F)(F)F)c1 -10.5%
Cc1ccc(C)c(N2CCN(C(=O)Cn3ncc4c(=O)oc5ccc(C)cc5c43)CC2)c1 -7.32%
Cc1ccc(-n2cnc3cc(C(=O)NCCC4=CCCCC4)ccc32)cc1Cl -3.42%
O=C(c1cccc(F)c1)N1CCC2(CCCN(Cc3ccncc3)C2)CC1 -10.4%
COc1ccc(NC(=O)C(=O)NCc2ccco2)cc1 -7.31%
O=C(CC1N=C2c3ccccc3N=C(SCc3cccc(Cl)c3)N2C1=O)NCc1ccc2c(c1)OCO2 (centres undefined) 13.3%
CSc1nc(N(C)NC(=O)c2cccc(C)c2)c2ccccc2n1 6.12%
Cc1csc(-c2coc3cc(O[C@@H]4O[C@H](CO)[C@@H](O)[C@@H](O)[C@H]4O)ccc3c2=O)n1 9.43%
CN(C)c1cccc(C(=O)Nc2nc3ccc(S(=O)(=O)NC(C)(C)C)cc3s2)c1 8.63%
O=C(Nc1ccccc1-c1nnn(CC(=O)N2CCN(c3ccccc3)CC2)n1)c1cccs1 -0.102%
Cc1cccn2c(=O)c3cc(C(=O)NC4CCCCC4)sc3nc12 8.23%
